Among the data in PubChem BioAssay AID651616 (The Scripps Research Institute Molecular Screening Center, 2012) are inhibition values, retold here.

Each structure is given as a SMILES string. The whole screen tested about 5,600 compounds, of which about 4,400 (79%) were called active. So high a share suggests a set chosen from earlier hits. Not all results are given here. Values without a mark were called inactive. Cut-off read from the data, not from the text of the source: active = inhibition above about 27%; inactive = the rest.

The target of the experiment is Fructose-bisphosphate aldolase (Mycobacterium tuberculosis (strain ATCC 25618 / H37Rv)) (UniProt P9WQA3). The experiment is described as follows: M. tuberculosis aldolase blockers, biochemical, fluorescence, strain H37Rv, confirmation (AID 651616).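 Note: 0% = vehicle wells and 100% = reference inhibitor wells.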 The settings on record: purified M. tuberculosis FBA, fluorescence read-out, at 1 µM, hits give high values.
Sequence of Fructose-bisphosphate aldolase (Mycobacterium tuberculosis (strain ATCC 25618 / H37Rv)) (P9WQA3 whole entry, looked up): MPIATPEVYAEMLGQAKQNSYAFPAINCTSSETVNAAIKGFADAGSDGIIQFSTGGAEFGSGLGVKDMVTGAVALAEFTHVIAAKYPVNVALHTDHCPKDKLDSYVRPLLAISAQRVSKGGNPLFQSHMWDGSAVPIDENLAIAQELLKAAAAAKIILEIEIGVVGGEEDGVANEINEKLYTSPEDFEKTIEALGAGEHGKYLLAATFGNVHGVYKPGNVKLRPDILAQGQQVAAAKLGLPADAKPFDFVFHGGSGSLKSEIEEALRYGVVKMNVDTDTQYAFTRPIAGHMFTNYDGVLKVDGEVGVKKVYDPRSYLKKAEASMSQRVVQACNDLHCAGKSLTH
Consider `CC(=O)N1CCN(C(=O)c2cc(-c3ccc(Cl)s3)nc3ccccc23)CC1`, for which the inhibition was 12.6%.

Consider `COc1ccc2oc(=O)c(C(=O)NCc3ccccn3)cc2c1`, for which the inhibition is 10.3%.

With `CCc1ccc(-c2cc(C(=O)NCc3ccco3)c3ccccc3n2)s1`, the inhibition was -6.79%.

Regarding `COc1ccc(CNC(=O)c2c[nH]c3c(OC)cc(OC)cc3c2=O)cc1`, the inhibition was -2.04%.

For the compound `COc1ccc(C2C3=C(CCCC3=O)N(CC(=O)O)C3=C2C(=O)CCC3)cc1`, the inhibition was 128% (active).

Turning to `CC(C)(C)NC(=O)COc1ccc(CNc2ccc3[nH]c(=O)[nH]c3c2)cc1`, the inhibition is 1.48%.

For the compound `N#CC1(Nc2ccc3c4c(cccc24)CC3)CCCCC1`, the inhibition was 119% (active).

In the case of `COC(=O)c1cc(-c2cccs2)nc2ccccc12`, the inhibition was 136% (active).

On to `Cc1ccc(S(=O)(=O)N2C[C@@H](C)[C@]3(C2)[C@H](O)[C@H](OC(=O)NCc2ccccc2)C[C@H]2C(=O)N(c4ccccc4)C(=O)[C@H]23)cc1`, for which the inhibition is 9.3%.

Consider `COC(=O)CSc1nc(C)c2ccc(OC)cc2n1`, for which the inhibition was -3.91%.

Take `COc1ccc2nc(-c3ccccn3)ccc2c1`: the inhibition was 116% (active).

In the case of `CC(C)Cn1c(N)c(C(=O)NCc2cccs2)c2nc3ccccc3nc21`, the inhibition is 41.1% (active).

As to `COc1ccc(C2CC(c3cccs3)=NN2c2ccccc2)cc1` (stereo not drawn), the inhibition was 38.9% (active).

For `COc1ccc2c3c(c(=O)oc2c1OCC(=O)C(C)(C)C)CCCC3`, the inhibition is 60.2% (active).

With `COCC(C)OC(=O)c1c(N)n(CCCN2CCOCC2)c2nc3ccccc3nc12` (stereo not drawn), the inhibition was -0.37%.

For the compound `CCCn1c(=O)c(-c2ccccc2)c(O)c2ccccc21`, the inhibition is 94.4% (active).

For the compound `CCOc1ccc2nc(NCCNS(=O)(=O)c3ccccc3)c(C#N)cc2c1`, the inhibition is 19.6%.

`Cc1cc(S(=O)(=O)c2cc3ccc(O)c(C)c3oc2=O)ccc1F`: the inhibition is 44.7% (active).

Regarding `O=C(NCc1ccccc1)c1onc(CSc2nc3ccccc3[nH]2)c1C(=O)NCc1ccccc1`, the inhibition was 74.2% (active).

As for `COc1ccc(-n2cc(CN(C)Cc3n[nH]c(=O)[nH]3)c(-c3cccc(F)c3)n2)cc1`, the inhibition was 44.3% (active).

With `CC1=CC2=NC(=O)CC(C)(C(=O)N(CC(=O)NC(C)(C)C)Cc3ccccc3)N2C=C1` (stereo not drawn), the inhibition was 4.13%.

Turning to `O=C1NC(c2cccc(Cl)c2)Nc2ccccc21` (stereo not drawn), the inhibition was 102% (active).

As to `O=C(NCCCN1CCOCC1)c1cnn2c(-c3ccccc3)cc(-c3ccccc3)nc12`, the inhibition was 96.2% (active).

For `Cc1ccc(C2Nc3ccccc3C(=O)N2CCN2CCNC2=O)cc1` (stereo not drawn), the inhibition is -6.16%.

On to `CCC(C)N(C(=O)COC(=O)C1C(C(=O)OC)=C(C)NC(C)=C1C(=O)OC)C1CCS(=O)(=O)C1` (stereo not drawn), for which the inhibition was 172% (active).

For the compound `COc1ccccc1C(=O)Nc1ccc(OCC(=O)N2CCCCC2)cc1`, the inhibition was 183% (active).

Consider `COC(=O)c1noc(C)c1-c1ccnn1C(=O)c1ccc(Cl)cc1`, for which the inhibition is 57.6% (active).

Consider `CCC1C(=O)c2ccccc2N(C)C1=O` (stereo not drawn), for which the inhibition was 7.44%.

For the compound `CN1c2ccc(C=O)c3c(C=O)ccc(c23)N(C)C1(C)C`, the inhibition was 21.7%.

With `CN(C)CCCNC(=O)c1ccc2[nH]c3ccccc3c2c1`, the inhibition is 103% (active).

In the case of `O=C1OCCN1C(=O)[C@H]1[C@H](c2ccc(F)cc2)C(c2ccccc2)=NN1c1ccc(Br)cc1`, the inhibition is 65.6% (active).

For `Fc1ccc(N2N=C(c3cccs3)CC2c2ccco2)c(F)c1` (stereo not drawn), the inhibition was 1.22%.

For the compound `N#Cc1c(N2CCCCC2)nc(N)c2c(N)nc(SCC(=O)O)cc12`, the inhibition is 11.2%.

On to `CN1CCN(CCCNC(=O)c2ccc(/C=C3\Oc4ccccc4N(Cc4ccc(Cl)cc4)C3=O)cc2)CC1`, for which the inhibition was -4.52%.

Consider `CN(C(=O)c1cc2c(=O)n3ccccc3nc2s1)C1CCCCC1`, for which the inhibition was 50.9% (active).

For the compound `CCOC(=O)Cc1c(C)nc2c(C#N)c(C)nn2c1C`, the inhibition was 63.7% (active).

Consider `COc1ccc(NC(=O)CN(C)C(=O)c2cc(-c3ccc(C)o3)nc3ccccc23)cc1`, for which the inhibition is 79.1% (active).

For `O=C(O)Cc1sc(-c2ccc(C(=O)O)cc2)nc1-c1ccccc1`, the inhibition was -7.84%.

For `Cc1ccc(-c2nc3ccccc3[nH]c2=O)cc1`, the inhibition is 74.3% (active).

In the case of `CC(=O)N1C(=O)/C(=C2\SC(=S)N(NC(=O)c3ccc(O)cc3)C2=O)c2ccccc21`, the inhibition is 10.4%.

With `CCOC(=O)Cn1c(=O)n(Cc2ccc(OC)cc2)c(=O)c2cccnc21`, the inhibition is 852% [above what the read-out allows, likely interference] (active).

Consider `COc1ccc(C2CC(c3cccs3)=NN2c2ccc(F)cc2)cc1OC` (stereo not drawn), for which the inhibition is 101% (active).

As for `CCc1c(C)nc2cc(C)[nH]n2c1=O`, the inhibition was 45.6% (active).

Regarding `CC[C@@H](C)[C@H](NC(=O)CCc1c(C)c2cc3c4c(oc3c(C)c2oc1=O)CCCC4)C(=O)O`, the inhibition was 88.9% (active).

Take `CCN1CCN(C(=O)c2cc3cc4ccc(OC)cc4nc3s2)CC1`: the inhibition was 96.2% (active).

On to `CCOc1c2ccc(C(=O)NC3CCCc4ccccc43)cc2nn1CC` (stereo not drawn), for which the inhibition was 21.6%.

Regarding `O=C1CC2(CCCCC2)Oc2ccc(OCC(=O)N3CCOCC3)cc21`, the inhibition is 4.05%.

On to `Cc1nc(NCCN)c(C#N)c2c1COC(C)(C)C2`, for which the inhibition is 88.6% (active).

For `C=CCn1c(CCNC(=O)c2ccccc2F)nnc1SCC(=O)Nc1ccc(OC)cc1`, the inhibition is 586% [above what the read-out allows, likely interference] (active).

On to `CCc1c(C)c2ccc(OC3CCCCC3=O)cc2oc1=O` (stereo not drawn), for which the inhibition was 99.7% (active).

With `Cc1ccn2c(c1)nc(=O)c1cc(S(=O)(=O)N3CCC(C)CC3)ccc12`, the inhibition was 5.35%.

With `CCC(=O)Nc1c(S(=O)(=O)c2ccccc2)c2nc3ccccc3nc2n1Cc1ccccc1`, the inhibition is 173% (active).

Regarding `CCCCC(NS(=O)(=O)c1ccc(C)cc1)C(=O)Oc1ccc2c3c(c(=O)oc2c1)CCC3` (stereo not drawn), the inhibition was 81.2% (active).

For the compound `Cc1nc2c(-c3ccccc3)c(C)[nH]n2c(=O)c1Cl`, the inhibition was 105% (active).

As to `CN1C(=O)c2ccc(NC(=O)C3CCCCC3)cc2C1=O`, the inhibition was 2.86%.

As for `CCSc1nnc(-c2cc3c(s2)-c2ccccc2CC3)o1`, the inhibition is 76.8% (active).

On to `CN(C)S(=O)(=O)c1ccc(N/C=C(\[N+](=O)[O-])S(=O)(=O)c2ccccc2)cc1`, for which the inhibition was 2.34%.

Turning to `CCCc1cc(=O)n2[nH]c(C)c(-c3ccc(Cl)cc3)c2n1`, the inhibition is 123% (active).

Take `CC1(C)CC(=O)c2cc(OCC(=O)NCC3CCCO3)ccc2O1` (stereo not drawn): the inhibition was -1.83%.

As to `COCCCn1c(CCC(=O)O)ccc1-c1ccc(F)cc1`, the inhibition was 46% (active).

As to `CC12CCC(C(=O)N3CCN(c4ncccn4)CC3)(c3nc4ccccc4nc31)C2(C)C` (stereo not drawn), the inhibition was 195% (active).

As to `N#Cc1c(N)n(CCOC(=O)c2ccc(Cl)cc2)c2nc3ccccc3nc12`, the inhibition was 40.4% (active).

On to `CCOC(=O)c1c(-c2ccccc2)oc2ccc(OCC(N)=O)cc12`, for which the inhibition is 148% (active).

For the compound `COCc1cc(=O)[nH]c2cc(NC(=O)C(F)(F)F)c(C)cc12`, the inhibition was 73% (active).

With `COc1ccc(-c2ccc(C(=O)NC(C)C)c3occc23)c(C)c1`, the inhibition is 112% (active).

`Cc1ccc(NC(=O)CN(C)C(=O)COC(=O)c2nccnc2N)cc1`: the inhibition is 4.29%.

As to `CCCS(=O)(=O)Nc1c(C(=O)O)[nH]c2ccccc12`, the inhibition was 54.9% (active).

For the compound `O=C(c1cc(-c2ccc(Cl)s2)nc2ccccc12)N1CCOCC1`, the inhibition is 111% (active).

For the compound `Cc1cc(C)c2nc3nc(C)cc(C)c3c(N)c2c1`, the inhibition is 41.1% (active).

With `CCOC(=O)NN1C(=O)c2ccccc2NC1c1cccc(O)c1` (stereo not drawn), the inhibition was 136% (active).

On to `Cc1cc(C)c(-c2c(O)c3ccccc3n(C)c2=O)c(C)c1`, for which the inhibition was 78.7% (active).

Turning to `Cc1cnc(C(=O)OCC(=O)N2CCc3ccccc32)cn1`, the inhibition was 108% (active).

For the compound `CC(C)c1nc(N2CCOCC2)c(C#N)c2c1COC(C)(C)C2`, the inhibition was 37.2% (active).

As to `COCc1cc(=O)n2[nH]c(C)c(-c3ccccc3)c2n1`, the inhibition is 50.6% (active).

On to `C=CCc1c(C)nc2cc(-c3ccccc3)[nH]n2c1=O`, for which the inhibition is 56.1% (active).

Take `CC(C)CN1CCNC(=O)C1CC(=O)N(C)CC1CCOCC1` (stereo not drawn): the inhibition was 138% (active).

Consider `Cc1nn(C)c(Oc2ccccc2)c1CCNS(=O)(=O)c1ccc(F)cc1`, for which the inhibition is 157% (active).

As for `CN(CCOc1ccccc1)C(=O)c1cc(-c2ccco2)nc2ccccc12`, the inhibition was 5.04%.

Regarding `COC(=O)c1c(C)c(C)nc(N)c1C#N`, the inhibition was 56.3% (active).

Take `COc1ccc2c(c1)cc1n2CCN=C1NN`: the inhibition is 108% (active).

Consider `COc1cccc(NC(=O)CN(C)CC(=O)Nc2ccc3c(c2)CCC3)c1`, for which the inhibition was 89% (active).

As for `CS(=O)(=O)Nc1ccc(C2=NN(S(C)(=O)=O)C(c3cccs3)C2)cc1` (stereo not drawn), the inhibition was 2.17%.

Regarding `COc1cccc2sc3cc(NCC[C@@H]4CCCN4C)ccc3c(=O)c12`, the inhibition was 77.9% (active).

Consider `COc1ccc2c(c1OC)C(=O)N(c1ncn[nH]1)C2`, for which the inhibition is 85.2% (active).

Turning to `CCNC(=S)Nc1ccc2c(c1)c(=O)n(C)n2Cc1ccc(Cl)cc1`, the inhibition is 3.5%.

For `COc1cc(C(F)(F)F)nc2c(Br)c(C(C)(C)C)nn12`, the inhibition is 66.4% (active).

Regarding `Cc1coc2c1c(C)cc1oc(=O)c(CC(=O)NCC(=O)N[C@H](C(=O)O)C(C)C)c(C)c12`, the inhibition is 52.1% (active).

Consider `C=CCn1cc(-c2cccc(C(F)(F)F)c2)cc(C#N)c1=O`, for which the inhibition is 0.59%.

For the compound `CN1C(=O)c2ccc(NC(=O)c3c(F)c(F)c(F)c(F)c3F)cc2C1=O`, the inhibition is 822% [above what the read-out allows, likely interference] (active).

As to `Cn1cccc1-c1nc2ccccc2n1C`, the inhibition is 13.3%.

With `Cc1cccc2c1-c1sc(C(=O)NCCCN3CCc4ccccc4C3)cc1CO2`, the inhibition was 0.47%.

As for `CN(C(=O)c1ccccn1)c1nnc(-c2ccccn2)s1`, the inhibition was 618% [above what the read-out allows, likely interference] (active).

For `CN(C)CCCn1c(N)c(C#N)c2nc(C#N)c(C#N)nc21`, the inhibition was 85.4% (active).
